High-throughput results deposited in PubChem by National Center for Advancing Translational Sciences (NCATS).
Shiga toxin inh = blocks Shiga toxin action in Vero cells. 9.2% of 290,000 active. inhibition, % at 38.7 µM. Vero cells, Shiga toxin protein synthesis inhibition reporter; in the data active = inhibition mostly above about 28%, no sharp cut-off; inactive = mostly below about 43%; also: 0% is about no effect
CHX counter = counter-screen hit for Shiga toxin inhibitors, cycloheximide; cell reporter, cycloheximide protein synthesis inhibition counterscreen; max response, %; 12% of 300,000 active; AID 2314; in the data active = max response mostly above about 13%, no sharp cut-off; inactive = mostly below about 14%; also: read at 38.3 µM for the half of the compounds with a filed dose; 0% is about no effect
Pf growth 96h = P. falciparum growth inhibition at 96 hours. P. falciparum luciferase reporter growth, 96 h. Potency, µM (series often up to 28.7 µM), inactives show at the top dose activity change, negative = inhibition, usual class: inhibitors. 6.9% of 320,000 active. AID 504834; also: potency is read from the fitted curve at half-maximal effect; % is scaled to controls: 0 for no effect and ±100 for the full control effect
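Compounds incubated with erythrocytes infected by luciferase-expressing P. falciparum (2% hematocrit, 0.05% parasitemia final) for 96 hours, 37 C in 5% CO2. Growth inhibition scored as decreased luciferase luminescence.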
Pf growth 48h = inhibits P. falciparum growth in the first generation, 48 h | 5.9% of 310,000 active | AID 504832 | Potency, µM (highest dose often 28.7 µM), inactives show top-dose activity change, negative = inhibition, hits mostly inhibitors | P. falciparum luciferase growth in erythrocytes, 48 h; also: potency is read from the fitted curve at half-maximal effect; % is scaled to controls: 0 for no effect and ±100 for the full control effect
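Erythrocytes infected with P. falciparum carrying an integrated firefly luciferase reporter (2% hematocrit, 0.1% parasitemia final) were exposed to compounds in RPMI 1640 with 0.5% Albumax at 37 C, 5% CO2. Growth inhibition was scored as reduced luminescence.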
LmPK inhibitor = LmPK (Leishmania mexicana) enzyme inhibition; Q27686; purified LmPK, Kinase-Glo ATP luminescence, 1 h; Potency, µM (top dose mostly 57.5 µM), without a hit: at the top dose activity change, negative = inhibition, hits mostly inhibitors; 0.37% of 290,000 active; AID 1721; also: potency is read from the fitted curve at half-maximal effect; % is scaled to controls: 0 for no effect and ±100 for the full control effect
Target sequence (Q27686 whole entry, looked up): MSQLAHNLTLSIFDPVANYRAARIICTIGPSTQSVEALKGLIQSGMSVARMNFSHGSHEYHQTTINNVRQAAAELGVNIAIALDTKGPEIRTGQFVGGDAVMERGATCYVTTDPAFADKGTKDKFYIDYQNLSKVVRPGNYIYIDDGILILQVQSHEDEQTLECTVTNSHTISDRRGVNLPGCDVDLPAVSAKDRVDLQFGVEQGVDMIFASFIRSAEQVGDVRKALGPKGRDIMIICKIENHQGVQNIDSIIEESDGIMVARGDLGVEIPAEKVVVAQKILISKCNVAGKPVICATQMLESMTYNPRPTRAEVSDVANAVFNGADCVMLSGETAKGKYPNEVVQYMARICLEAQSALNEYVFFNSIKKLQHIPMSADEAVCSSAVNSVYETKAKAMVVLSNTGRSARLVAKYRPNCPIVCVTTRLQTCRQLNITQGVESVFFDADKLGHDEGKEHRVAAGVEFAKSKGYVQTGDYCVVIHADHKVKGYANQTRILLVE
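Pyruvate kinase activity monitored as ATP production (luciferase luminescence). Conditions: 0.1 nM enzyme, 0.5 mM PEP, 0.1 mM ADP, 1 h, RT; normalized against uninhibited and no-enzyme wells.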
Starred values were filed as active, the others as inactive; ? = inconclusive; . = no result shown; ! = a repeat was not active; [ ] = another dose, or the depositor's remark. A selection: hits, their analogues and other compounds. The true share with any hit is near 22%. Unless noted, calls follow the shape of the dose curve; as a rule, active = well fitted inhibition curve with a large enough effect; inconclusive = small, poorly fitted or top-dose-only effect, or another doubt; inactive = no such curve, though single readings can be large or run the other way.

SMILES	Shiga toxin inh	CHX counter	Pf growth 96h	Pf growth 48h	LmPK inhibitor
Cn1c(N)c(C(=O)CSc2nnc(NC3CCCCC3)s2)c(=O)n(C)c1=O	.	.	1.3µM*	?	.
CN1CCN(S(=O)(=O)c2ccc(N(C)Cc3ccc(C(F)(F)F)cc3)c([N+](=O)[O-])c2)CC1	.	.	?	10µM*	.
O=C(N/N=C/c1cccs1)c1n[nH]c2c1CCC2	45*	33*	?	119%	25µM*
COc1ccc(C(C(=O)NCc2ccc(F)cc2)N(C(=O)c2csnn2)C2CC2)cc1 (centres undefined)	-5	1	-10%	-18%	11%
CCCCn1c(N)c(N(CC(C)C)C(=O)COC(=O)Cc2c(C)nc3ccccc3c2C)c(=O)[nH]c1=O	-6	-2	?	?	-3%
CC(=O)NCCCc1nc2ccccc2n1Cc1ccccc1F	50	-1	-7%	5%	5%
CSc1ccccc1NC(=S)NC1CCCCC1	-6	-3	?	-9%	6%
Cc1ccc(N2C(=O)N(CC(=O)Nc3ccc([N+](=O)[O-])cc3)C(=O)C2C)cc1 (centres undefined)	-31	17	-23%	3%	-5%
CCCCN(C)C(=S)Nc1ccsc1C(=O)OC	4	10	?	?	-3%[11.5 µM]
CCOC(=O)c1ccc(N=c2sc(C(=O)OC)cc(=O)n2CCCN2CCOCC2)cc1	-21	-7	4.7µM*!	?	10%
O=C(C1=C[C@H](c2ccc3c(c2)OCO3)C[C@H](OCc2ccc(CO)cc2)O1)N1CCN(Cc2ccc3c(c2)OCO3)CC1	-16	-4	13µM*	4.1µM*	5%
COc1ccc(-c2cn3cc(C)ccc3n2)cc1OC	55*	33*	129%	64%	16µM*
COc1cccc(NC(=O)CN2CCCCCC2)c1	.	23*	?	114%	-3%
CCC(C)(C)NC(=O)CN(CC1CCCO1)C(=O)CNS(=O)(=O)c1ccccc1 (centres undefined)	-3	-8	?	8%	-4%
COc1ccc(N(CC(=O)Nc2cc(Cl)ccc2OC)S(=O)(=O)c2c(C)noc2C)cc1	-17	1	9.3µM*	10µM*	3%
CN(C)c1ccc(C(O)Cc2nc3ccccc3n2C)cc1 (centres undefined)	63*	25*	9%	16%	6%
CN1CCN(C(=O)CCn2c(=O)c3cccn3c3cccnc32)CC1	-10	-2	13µM*	34%	9%
CCC(C(=O)NCCc1ccccc1OC)n1nc(C)c2c(C)n(-c3ccccc3)nc2c1=O (centres undefined)	2	-2	12µM*	-17%	2%
CCOC(=O)N1CCC(N2Cc3cccc(C(=O)NCc4ccccc4OC)c3C2=O)CC1	2	1	1%	13µM*	7%
O=c1c(Cc2ccc(Cl)cc2Cl)c(O)ccn1CCCN1CCOCC1	-19	-6	10%	-12%	1%
CCCCSc1nnc(-c2ccc(OC)cc2)n1C	60*	65*	13µM*	-3%	3%
COc1cc(/C=C(/C#N)c2ccccc2F)ccc1OCc1ccccc1	53*	34*	-4%	12µM*	-1%
COc1cccc(C(=O)Nc2ccc(F)c(F)c2F)c1	136*	35*	275%	159%	-28%
C/C(=C\C(=O)c1ccc(Cl)cc1Cl)N(C)C	32*	14	10%	?	12%
COc1ccc(CCN(C)C(=O)CCc2nnc(-c3ccccc3)o2)cc1OC	65*	59*	-26%	0%	-18%
SMILES	Shiga toxin inh	CHX counter	Pf growth 96h	Pf growth 48h	LmPK inhibitor
CN1CCN(C(=O)C2=C[C@H](c3ccccc3)C[C@H](OCc3ccc(CO)cc3)O2)CC1	1	7.5*	7%	?	0%
CC/C(=C(/c1ccccc1)c1ccc(OCCN(C)C)cc1)c1ccccc1	-9	-7	.	.	.
CCN(CC)C(=O)C(=O)N/N=C/c1ccc(C(=O)OC)cc1	-3	-1	?	19%	0%
CC(=O)Nc1nc(C)c(CCC2OCCO2)c(=O)[nH]1	-5	-4	17%	19%	-6%
O=C(Nc1ccc([N+](=O)[O-])cc1)C(Cc1ccccc1)N1C(=O)c2cccc3cccc(c23)C1=O (centres undefined)	2	-2	?	5.2µM*	-2%
CCCCCn1c(=O)[nH]c2cc(C(=O)Nc3ccc(OC)cc3)ccc2c1=O	14	-2	?	12%	-5%
Nc1nc(OCC(F)(F)F)cc(Oc2ccccc2F)n1	80*	22*	23%	4%	-2%
C=CCn1c(SCc2cc(C(C)=O)ccc2OCC)nc2ccccc2c1=O	-11	-1	5.9µM*	?	-1%
CCCCCOCC1CC(C/C(C)=N/NC(N)=S)C(=O)O1 (centres undefined)	14	-3	25%	11%	0%
COc1ccc(/C=C/C(=O)OCC(=O)N2CCCCCC2)c(OC)c1	.	.	0%	2%	.
CN(C(=O)c1c(O)c2ccccc2n(C)c1=O)c1ccccc1	.	.	-2%	-3%	.
COc1ccc(-c2nsc(SCC(=O)NCC3CCCO3)n2)cc1 (centres undefined)	65*	32*	?	127%	0%
Cc1cccc(C)c1NC(=O)CN(c1ccccn1)S(=O)(=O)c1ccc(F)cc1	-2	-2	13%	-4%	-5%
O=S(=O)(Nc1nccs1)c1ccc(F)cc1	59*	38*	?	16%	1%
CC(CNC(=O)c1cccs1)c1ccc([N+](=O)[O-])cc1 (centres undefined)	-1	-3	?	?	-1%
CC(Nc1cc(C)cc(C)c1)=[N+](C)CCNS(=O)(=O)c1ccc(Cl)cc1	-6	-3	12%	-5%	0%
Cc1ccc(S(=O)(=O)N2CCC(=O)N(C(COCc3cccc(C)c3)C(C)C)CC2)cc1 (centres undefined)	-12	-3	13µM*	10µM*	4%
CC(C)(O)c1[nH]c2cc(F)ccc2c1C(C)(C)O	-6	1	?	-56%	-11%
Oc1c(Br)cc(/C=N/Nc2nncc3ccccc23)cc1Br	67	30*	-9%	-16%	0%
Cc1cccc(N2C(=O)C(Oc3ccc(Cl)cc3Cl)C2C=O)c1C (centres undefined)	-15	-2	?	?	-1%
CCCCN(C(=O)c1cccc(S(=O)(=O)N2CCN(C)CC2)c1)c1c(N)n(CCC)c(=O)[nH]c1=O	.	.	19%	33%	.
CC(C)(C)Nc1c(-c2ccc(O)cc2)nc2ccc(Cl)cn12	-22	-9	16%	10µM*	6%
O=C(c1cccs1)N1CCN(C(=O)C2CCCO2)CC1 (centres undefined)	6	-1	4.7µM*	13%	-3%
CCn1c(SCC(=O)N2CCCc3ccccc32)nnc1-c1cccs1	-5	-2	17%	?	-3%
CCCCn1c(-c2csc3c2CCC(C)C3)n[nH]c1=S (centres undefined)	-11	-3	-33%	0.93µM*	18µM*
COc1ccc(-n2ncc3c2CC(C)(C)CC3NC(=O)c2ocnc2C)cc1 (centres undefined)	0	-2	-14%	?	-7%
CCn1nc(C(=O)Nc2ccc(S(=O)(=O)Nc3nccs3)cc2)c2ccccc2c1=O	-3	7	.	?	5%
